# Measured values as given in PubChem BioAssay AID463173 (ICCB-Longwood Screening Facility, Harvard Medical School, 2010).
# About 1,700 (3.3%) of roughly 52,000 compounds were called active. Many of the other results were omitted from the sample, so actives are more common in it than they were. Values without a mark were called inactive. Rule as the data show it: active = survival mostly below about 52% (no sharp cut-off); inactive = mostly above about 56%.
# Tested on: Wild type
# Assay: S. aureus survival, RN4220 and DeltatarO strains – OD600, teichoic acid synthesis inhibitors, primary screen (AID 463173)
# Conditions: S. aureus RN4220 wild type/DeltatarO growth, OD600, 18 h, active compounds read low, screened at 18.75 µg/mL (by protocol)
row,SMILES,survival
1,O=C(CSc1n[nH]c(-c2ccccc2)n1)N1CCN(c2ccc(F)cc2)CC1,65%
2,COc1cccc(NC(=O)CCc2nc3c(C)nn(-c4ccc(C)cc4)c3n(C)c2=O)c1,72%
3,COc1ccc(-c2cc(C(F)(F)F)nc(SCC(=O)N3CCCCC3C)n2)cc1OC (stereo not drawn),69%
4,COc1ccc(Cl)cc1NC(=O)Cn1nc(C(F)(F)F)c2c1CCCC2,9% (active)
5,Cc1cccc(C(=O)n2nc(C)c(S(=O)(=O)N3CCOCC3)c2C)c1,89%
6,CCOc1ccc(-c2cnc(NCc3ccc(OC)cc3OC)n2C)cc1,68%
7,Cc1ccc(N2CCN(S(=O)(=O)c3cc(C(=O)Nc4cc(Cl)cc(Cl)c4)ccc3F)CC2C)cc1 (stereo not drawn),71%
8,O=C(c1ccco1)c1cn(CCOc2ccc(Cl)cc2)c2ccccc12,68%
9,O=S(=O)(NCc1ccc(F)cc1)c1ccc2[nH]c3c(c2c1)CCCC3,-3% (active)
10,CCCCCOc1ccccc1CN1C(=O)C(=O)c2cc(C)ccc21,105%
11,CC(=O)N1CCN(C(=O)C(=O)Nc2c3c(nn2-c2ccc(Cl)cc2)CSC3)CC1,-3% (active)
12,Cc1ccc(NC(=O)CN2CCCN(Cc3cc(C)ccc3C)S2(=O)=O)c(Cl)c1,55%
13,Cc1ccc(NC(=O)C2CCN(C(=O)c3cnn(-c4ccccc4)c3-n3cccc3)CC2)cc1C,84%
14,CCCCC(=O)Nc1ccc(NC(=O)C2CC2)nc1,101%
15,CC(=O)c1ccc(S(=O)(=O)Nc2ccc(-c3cn4c(C)csc4n3)cc2)cc1,-6% (active)
16,CCCCOc1ccc(Cn2c(=O)sc3ccccc32)cc1OC,-5% (active)
17,Cc1ccccc1OCCCCn1c(CCNC(=O)C(C)(C)C)nc2ccccc21,65%
18,COc1ccc(NC(=O)CSc2nc(-c3ccc(OC)cc3)[nH]c2-c2ccc(OC)cc2)cc1,76%
19,CC(C)OCCCNC(=O)c1ccc(Cn2c(=O)c3cccn3c3cccnc32)cc1,111%
20,O=C1CC(c2ccccc2C(F)(F)F)c2c(c3ccccc3[nH]c2=O)O1 (stereo not drawn),69%
21,Cc1cccc(C)c1OCC(=O)N1CCC(c2nc3ccccc3o2)CC1,81%
22,O=C(C1CCCN(S(=O)(=O)c2ccc(Br)s2)C1)N1CCN(c2cccc(Cl)c2)CC1 (stereo not drawn),73%
23,COc1ccc(OC)c(NC(=O)N2c3ccccc3Sc3ccccc32)c1,19%
24,O=S1(=O)C=C(Sc2nc3ccccc3s2)c2ccccc21,0% (active)

row,SMILES,survival
1,Nc1nc2cc3c(cc2s1)OCCO3,113%
2,CC(OC(=O)c1cc2sccc2n1C)C(=O)NCC1CCCO1 (stereo not drawn),107%
3,CCOc1ccc(NC(=O)CSc2nc3ccccc3nc2N2CCOCC2)cc1,112%
4,O=C(Nc1ccc(F)cc1)Nc1csc2c1CCCC2,12%
5,CCc1cccc(-n2nnc(-c3nsc(NC(=O)c4ccc(C)cc4)n3)c2C)c1,53%
6,COc1ccc2oc(=O)c(-c3csc(-c4ccc(Br)cc4)n3)cc2c1,80%
7,CCOc1ccc(-c2nc(SCC(=O)NC3CCCC3)c(-c3ccccc3)[nH]2)cc1OC,73%
8,O=C(O)c1ccc2c(c1)C(=O)NC2=O,113%
9,Cc1scc(-c2ccccc2)[n+]1CCO,109%
10,CCCCn1c(C2CC(=O)N(c3ccc(OCC)cc3)C2)nc2ccccc21 (stereo not drawn),84%
11,Cc1ccc(NC(=O)c2nc(S(=O)(=O)Cc3cccc(C)c3)ncc2Cl)cc1,-1% (active)
12,CCSc1nc2ccc(C)cc2cc1C#N,111%
13,CC(C)c1ccc(C2=CC(c3cccc(Cl)c3)n3c(nc4ccccc43)N2)cc1 (stereo not drawn),60%
14,COc1ccc(C(=O)CC2(O)C(=O)N(CCc3ccccc3)c3ccc(Br)cc32)cc1OC (stereo not drawn),65%
15,Cc1cc(C)n(C(=O)CCCC(=O)O)n1,96%
16,CCOc1cc(C)c(C(C)C)cc1S(=O)(=O)n1ccnc1CC,-11% (active)
17,CCc1ccc(NC(=O)Cc2c(C(=O)O)c(C)cn2C)cc1,76%
18,CCn1cc(C(=O)NCc2ccc(C)cc2)c(=O)c2cc(S(=O)(=O)N3CCC(C)CC3)ccc21,128%
19,CCOc1ccc(NC(=O)N(Cc2c[nH]c3ccccc23)C2CCCCCC2)cc1,83%
20,CCOc1cccc2cc(-c3cn4c(n3)sc3ccccc34)c(=O)oc12,64%
21,Cc1ccc(-c2nc3cc(C(C)C)ccc3o2)cc1NC(=O)c1cccs1,72%
22,COc1ccccc1N1CCN(CCC(=O)Nc2cccc(F)c2)CC1,76%
23,Cc1ccc(-c2onc(C)c2C)cc1S(=O)(=O)N1CCc2ccccc21,117%
24,CCOc1ccc(-c2cc(C(=O)NCCc3ccccc3)c3c(-c4ccc(C)cc4)[nH]nc3n2)cc1,128%
